Holding throughout (test): DAPPL (digital affinity profiling via proximity ligation, sequencing); 10 mM Tris-HCl pH 7.5, 50 mM NaCl, 1 mM DTT, 4% glycerol, room temperature, 30 min; GST-TFs on glutathione beads, 16-mer random dsDNA library, 0.1% formaldehyde crosslink after washing; high values mean tight binding
Common to all, as to details: protein: recombinant; tags: N-terminal GST; dsDNA, one strand shown

The target of one experiment is T1, FLI1 (Homo sapiens, UniProt Q01543 1-452).
T1 sequence: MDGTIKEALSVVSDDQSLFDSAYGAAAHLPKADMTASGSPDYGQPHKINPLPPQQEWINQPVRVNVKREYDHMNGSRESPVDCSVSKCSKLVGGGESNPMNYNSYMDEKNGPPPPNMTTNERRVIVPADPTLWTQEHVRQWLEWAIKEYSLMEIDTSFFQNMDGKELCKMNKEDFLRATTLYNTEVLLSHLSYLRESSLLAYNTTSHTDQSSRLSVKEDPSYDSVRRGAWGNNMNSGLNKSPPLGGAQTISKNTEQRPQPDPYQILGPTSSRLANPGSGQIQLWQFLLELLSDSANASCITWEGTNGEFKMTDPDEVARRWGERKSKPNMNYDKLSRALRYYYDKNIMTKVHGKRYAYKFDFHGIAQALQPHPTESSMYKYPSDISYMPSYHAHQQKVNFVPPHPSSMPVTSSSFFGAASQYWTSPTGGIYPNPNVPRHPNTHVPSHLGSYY
In a few lines: (§1)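 Beads coated with glutathione captured GST-fused human transcription factors that had been expressed in yeast, and the factors were then given DNA barcodes and pooled with a tag-only sample. The pools were incubated with 200 nmole of a random double-stranded 16-mer DNA library in Tris/NaCl/DTT/glycerol buffer for 30 min at room temperature, washed, crosslinked with 0.1% formaldehyde and proximity-ligated with BsaI/T4 ligase at 37 °C for 1 h. PCR amplification and Illumina NextSeq500 sequencing came last. Binding signal is each hexamer's read frequency for a factor divided by its frequency for the tag-only sample.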

A further experiment deals with T2, ELK1 (Homo sapiens, UniProt P19419 1-428).
T2 sequence: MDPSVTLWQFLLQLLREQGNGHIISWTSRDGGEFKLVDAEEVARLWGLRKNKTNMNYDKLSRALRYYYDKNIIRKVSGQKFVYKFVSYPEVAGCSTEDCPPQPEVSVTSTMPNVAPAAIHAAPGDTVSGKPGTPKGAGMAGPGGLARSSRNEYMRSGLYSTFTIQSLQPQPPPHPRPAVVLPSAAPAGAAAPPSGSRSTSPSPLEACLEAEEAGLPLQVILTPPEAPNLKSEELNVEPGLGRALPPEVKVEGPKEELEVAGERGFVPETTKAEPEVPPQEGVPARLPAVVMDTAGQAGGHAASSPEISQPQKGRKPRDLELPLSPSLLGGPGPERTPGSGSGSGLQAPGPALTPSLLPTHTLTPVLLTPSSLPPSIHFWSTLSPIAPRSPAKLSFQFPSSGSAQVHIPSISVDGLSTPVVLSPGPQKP
In a few lines:
as §1

The next experiment deals with T3, GABPA (Homo sapiens, UniProt Q06546 1-454).
T3 sequence: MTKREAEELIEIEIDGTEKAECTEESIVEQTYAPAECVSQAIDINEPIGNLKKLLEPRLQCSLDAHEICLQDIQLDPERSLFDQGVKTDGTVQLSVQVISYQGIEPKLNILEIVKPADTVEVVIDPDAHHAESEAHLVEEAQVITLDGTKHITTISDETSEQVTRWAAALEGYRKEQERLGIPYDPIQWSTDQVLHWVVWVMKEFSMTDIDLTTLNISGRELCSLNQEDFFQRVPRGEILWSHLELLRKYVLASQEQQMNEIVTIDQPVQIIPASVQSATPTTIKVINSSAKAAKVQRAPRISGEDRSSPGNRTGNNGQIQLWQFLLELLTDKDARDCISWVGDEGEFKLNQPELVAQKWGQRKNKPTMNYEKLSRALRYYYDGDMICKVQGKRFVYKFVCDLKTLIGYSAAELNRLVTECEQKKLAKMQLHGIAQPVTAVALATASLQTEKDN
In a few lines:
as §1

A further experiment addresses T4, ERG (Homo sapiens, UniProt P11308 1-479).
T4 sequence: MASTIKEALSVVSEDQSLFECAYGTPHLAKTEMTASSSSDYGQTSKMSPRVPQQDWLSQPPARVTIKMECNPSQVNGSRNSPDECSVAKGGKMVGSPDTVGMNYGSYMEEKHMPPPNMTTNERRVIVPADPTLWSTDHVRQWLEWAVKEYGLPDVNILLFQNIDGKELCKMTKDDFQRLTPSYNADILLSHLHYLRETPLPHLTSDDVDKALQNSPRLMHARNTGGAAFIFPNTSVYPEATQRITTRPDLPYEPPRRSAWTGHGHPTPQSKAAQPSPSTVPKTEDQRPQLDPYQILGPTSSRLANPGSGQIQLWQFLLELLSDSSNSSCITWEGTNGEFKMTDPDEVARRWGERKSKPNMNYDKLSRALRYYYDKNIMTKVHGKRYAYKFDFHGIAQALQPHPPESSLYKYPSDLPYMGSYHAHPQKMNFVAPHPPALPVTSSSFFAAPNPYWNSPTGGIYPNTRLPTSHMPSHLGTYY
In a few lines: as §1

Another experiment concerns the target ELF1 (Homo sapiens, UniProt P32519 1-619). In a few lines: as §1
The next experiment addresses SPI1 (Homo sapiens, UniProt P17947 1-270). Put shortly:
as §1

For another experiment, the target named is T5, ELK3 (Homo sapiens, UniProt P41970 1-407).
T5 sequence: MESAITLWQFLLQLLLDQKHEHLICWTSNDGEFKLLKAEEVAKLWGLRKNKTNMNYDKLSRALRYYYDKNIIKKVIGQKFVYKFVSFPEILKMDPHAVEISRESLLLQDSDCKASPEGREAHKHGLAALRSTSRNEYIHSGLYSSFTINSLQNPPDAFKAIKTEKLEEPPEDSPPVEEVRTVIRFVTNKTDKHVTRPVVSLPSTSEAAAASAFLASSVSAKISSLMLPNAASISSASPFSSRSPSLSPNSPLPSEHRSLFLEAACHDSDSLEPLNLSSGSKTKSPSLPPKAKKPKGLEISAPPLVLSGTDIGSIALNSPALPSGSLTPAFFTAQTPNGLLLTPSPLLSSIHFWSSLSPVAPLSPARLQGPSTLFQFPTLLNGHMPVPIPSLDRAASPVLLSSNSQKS
Put shortly: as §1

In a further experiment the target is T6, FEV (Homo sapiens, UniProt Q99581 1-238).
T6 sequence: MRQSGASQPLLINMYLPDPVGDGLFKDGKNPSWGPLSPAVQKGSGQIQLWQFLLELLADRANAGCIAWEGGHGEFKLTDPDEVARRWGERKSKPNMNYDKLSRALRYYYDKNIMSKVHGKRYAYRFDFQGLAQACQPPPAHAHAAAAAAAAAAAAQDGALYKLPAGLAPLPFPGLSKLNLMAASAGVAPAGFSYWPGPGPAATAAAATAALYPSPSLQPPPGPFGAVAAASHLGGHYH
In a few lines: as §1

The next experiment concerns the target ETV5 (Homo sapiens, UniProt P41161 1-510). In a few lines:
as §1

The target of another experiment is T7, SPIC (Homo sapiens, UniProt Q8N5J4 1-248).
T7 sequence: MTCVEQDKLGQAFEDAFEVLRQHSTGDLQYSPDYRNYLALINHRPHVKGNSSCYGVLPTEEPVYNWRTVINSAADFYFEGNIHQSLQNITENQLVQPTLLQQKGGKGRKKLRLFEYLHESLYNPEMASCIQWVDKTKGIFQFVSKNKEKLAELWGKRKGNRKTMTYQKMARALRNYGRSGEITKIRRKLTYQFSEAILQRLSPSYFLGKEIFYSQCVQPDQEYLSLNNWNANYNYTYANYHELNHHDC
Put shortly: as §1

A further experiment has as its target ELF4 (Homo sapiens, UniProt Q99607 1-663). Put shortly:
as §1

The target of a further experiment is T8, ELK4 (Homo sapiens, UniProt P28324-2 1-405).
T8 sequence: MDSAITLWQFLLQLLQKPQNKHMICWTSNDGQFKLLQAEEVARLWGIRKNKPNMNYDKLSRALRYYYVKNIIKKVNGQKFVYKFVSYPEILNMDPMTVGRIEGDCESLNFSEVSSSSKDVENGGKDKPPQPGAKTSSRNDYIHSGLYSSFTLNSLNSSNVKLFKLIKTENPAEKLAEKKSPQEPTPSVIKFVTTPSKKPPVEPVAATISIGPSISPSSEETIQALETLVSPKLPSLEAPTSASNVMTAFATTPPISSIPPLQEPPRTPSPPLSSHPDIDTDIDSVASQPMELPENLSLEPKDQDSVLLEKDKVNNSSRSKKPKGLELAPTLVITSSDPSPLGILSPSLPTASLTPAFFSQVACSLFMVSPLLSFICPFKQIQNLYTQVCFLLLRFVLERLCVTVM
In a few lines:
as §1

In the next experiment the target is T9, ETV2 (Homo sapiens, UniProt O00321 1-342).
T9 sequence: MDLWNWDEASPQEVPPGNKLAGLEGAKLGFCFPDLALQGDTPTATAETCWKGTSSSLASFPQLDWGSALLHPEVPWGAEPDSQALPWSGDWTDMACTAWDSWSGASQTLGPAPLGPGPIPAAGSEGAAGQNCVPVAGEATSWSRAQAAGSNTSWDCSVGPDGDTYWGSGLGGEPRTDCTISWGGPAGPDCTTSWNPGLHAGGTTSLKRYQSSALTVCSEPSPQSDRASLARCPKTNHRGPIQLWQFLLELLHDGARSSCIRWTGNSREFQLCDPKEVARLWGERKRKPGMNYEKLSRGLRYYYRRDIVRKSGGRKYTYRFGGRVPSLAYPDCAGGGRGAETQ
Put shortly: as §1

The target in the next experiment is T10, EHF (Homo sapiens, UniProt Q9NZC4 1-300).
T10 sequence: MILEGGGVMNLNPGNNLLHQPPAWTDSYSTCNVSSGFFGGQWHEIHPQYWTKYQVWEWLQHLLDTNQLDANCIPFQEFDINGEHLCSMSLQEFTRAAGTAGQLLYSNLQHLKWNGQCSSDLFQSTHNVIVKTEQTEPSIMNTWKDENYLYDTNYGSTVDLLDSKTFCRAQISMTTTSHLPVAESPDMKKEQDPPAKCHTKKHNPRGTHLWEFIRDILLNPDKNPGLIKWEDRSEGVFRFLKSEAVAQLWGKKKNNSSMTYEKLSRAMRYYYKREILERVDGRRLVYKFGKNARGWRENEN
Put shortly:
as §1

In the next experiment the target is SPIB (Homo sapiens, UniProt Q01892 1-262). Put shortly:
as §1

The target in a further experiment is ETV1 (Homo sapiens, UniProt P50549 1-477). In a few lines: as §1
Chain of ETV1 (P50549 whole entry): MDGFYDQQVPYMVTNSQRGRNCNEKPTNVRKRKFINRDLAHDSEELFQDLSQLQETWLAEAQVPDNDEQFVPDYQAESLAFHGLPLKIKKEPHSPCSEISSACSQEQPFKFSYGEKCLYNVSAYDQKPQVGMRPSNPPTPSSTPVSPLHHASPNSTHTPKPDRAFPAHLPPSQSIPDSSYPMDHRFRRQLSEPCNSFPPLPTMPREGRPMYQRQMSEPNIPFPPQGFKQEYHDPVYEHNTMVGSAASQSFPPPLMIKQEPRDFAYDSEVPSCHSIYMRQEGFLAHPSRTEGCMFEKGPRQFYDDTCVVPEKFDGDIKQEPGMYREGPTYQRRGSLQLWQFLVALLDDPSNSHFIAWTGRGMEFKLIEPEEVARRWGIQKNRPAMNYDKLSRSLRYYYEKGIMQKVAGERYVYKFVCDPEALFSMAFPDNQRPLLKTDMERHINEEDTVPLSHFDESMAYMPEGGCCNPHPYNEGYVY

Chain of ETV5 (P41161 whole entry): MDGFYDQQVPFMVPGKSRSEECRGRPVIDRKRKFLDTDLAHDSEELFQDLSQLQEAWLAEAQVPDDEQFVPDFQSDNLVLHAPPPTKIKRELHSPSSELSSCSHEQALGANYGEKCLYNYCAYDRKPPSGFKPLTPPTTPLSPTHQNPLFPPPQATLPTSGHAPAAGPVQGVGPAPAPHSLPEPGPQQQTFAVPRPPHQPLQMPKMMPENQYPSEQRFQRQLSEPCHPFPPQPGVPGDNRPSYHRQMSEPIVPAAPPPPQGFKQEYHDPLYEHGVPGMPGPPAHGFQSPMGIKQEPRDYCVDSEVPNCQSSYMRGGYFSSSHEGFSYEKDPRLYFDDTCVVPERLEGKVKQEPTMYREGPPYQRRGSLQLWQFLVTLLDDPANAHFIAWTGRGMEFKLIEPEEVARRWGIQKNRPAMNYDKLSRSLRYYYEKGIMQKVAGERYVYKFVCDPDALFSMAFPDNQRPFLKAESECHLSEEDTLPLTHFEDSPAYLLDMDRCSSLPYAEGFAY
Chain of ELF1 (P32519 whole entry): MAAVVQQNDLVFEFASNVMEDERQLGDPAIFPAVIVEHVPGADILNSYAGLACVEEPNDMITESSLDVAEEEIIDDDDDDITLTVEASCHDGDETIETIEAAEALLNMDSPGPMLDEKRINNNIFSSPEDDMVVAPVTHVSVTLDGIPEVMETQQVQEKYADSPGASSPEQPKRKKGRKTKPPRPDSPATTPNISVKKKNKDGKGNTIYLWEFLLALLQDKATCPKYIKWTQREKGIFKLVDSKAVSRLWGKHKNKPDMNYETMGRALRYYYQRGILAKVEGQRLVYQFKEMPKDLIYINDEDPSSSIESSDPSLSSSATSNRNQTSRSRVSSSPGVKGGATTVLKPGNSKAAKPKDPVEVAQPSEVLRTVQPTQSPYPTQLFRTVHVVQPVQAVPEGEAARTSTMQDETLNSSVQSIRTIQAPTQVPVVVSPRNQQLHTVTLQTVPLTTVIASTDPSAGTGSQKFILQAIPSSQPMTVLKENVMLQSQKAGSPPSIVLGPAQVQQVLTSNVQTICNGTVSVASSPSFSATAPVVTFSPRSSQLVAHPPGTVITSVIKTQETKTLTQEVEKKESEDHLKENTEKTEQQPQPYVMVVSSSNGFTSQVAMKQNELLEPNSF
Chain of ELF4 (Q99607 whole entry): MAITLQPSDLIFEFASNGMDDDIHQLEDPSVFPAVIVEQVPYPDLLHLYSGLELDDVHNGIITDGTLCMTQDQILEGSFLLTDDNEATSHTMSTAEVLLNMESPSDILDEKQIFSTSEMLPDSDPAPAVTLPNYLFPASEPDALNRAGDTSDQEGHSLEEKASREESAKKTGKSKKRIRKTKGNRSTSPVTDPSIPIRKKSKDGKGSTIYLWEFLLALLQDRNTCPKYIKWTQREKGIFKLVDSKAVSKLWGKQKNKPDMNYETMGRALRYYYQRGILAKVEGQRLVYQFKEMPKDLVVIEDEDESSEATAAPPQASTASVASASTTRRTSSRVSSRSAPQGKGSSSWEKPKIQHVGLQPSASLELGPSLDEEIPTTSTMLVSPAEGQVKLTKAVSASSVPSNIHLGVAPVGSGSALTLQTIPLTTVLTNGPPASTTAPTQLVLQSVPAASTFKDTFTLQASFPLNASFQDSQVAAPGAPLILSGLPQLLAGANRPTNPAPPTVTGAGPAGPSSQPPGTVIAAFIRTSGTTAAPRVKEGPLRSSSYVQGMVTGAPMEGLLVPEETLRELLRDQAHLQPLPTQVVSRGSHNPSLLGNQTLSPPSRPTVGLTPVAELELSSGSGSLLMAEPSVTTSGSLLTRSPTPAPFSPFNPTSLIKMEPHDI
Chain of SPIB (Q01892 whole entry): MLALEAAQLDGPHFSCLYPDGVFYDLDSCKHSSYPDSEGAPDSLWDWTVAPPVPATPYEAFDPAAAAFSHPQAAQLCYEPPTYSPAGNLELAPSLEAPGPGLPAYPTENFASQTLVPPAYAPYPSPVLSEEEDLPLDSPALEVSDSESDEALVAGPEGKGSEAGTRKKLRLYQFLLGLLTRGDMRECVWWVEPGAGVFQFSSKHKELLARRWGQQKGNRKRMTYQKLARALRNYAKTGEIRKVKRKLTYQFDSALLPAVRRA

As for GCTGGC, the binding signal was 1.01 fold enrichment (6-mer frequency, TF over GST control) with FLI1; 1.21 fold enrichment (6-mer frequency, TF over GST control) in the experiment with ELK1; 1.02 fold enrichment (6-mer frequency, TF over GST control) in the experiment with GABPA; 1.01 fold enrichment (6-mer frequency, TF over GST control) with ERG; 1.11 fold enrichment (6-mer frequency, TF over GST control) with ELF1; 1 fold enrichment (6-mer frequency, TF over GST control) in the experiment with SPI1. Also, the binding signal with ELK3 was 1.03 fold enrichment (6-mer frequency, TF over GST control); with FEV, 1.06 fold enrichment (6-mer frequency, TF over GST control); with ETV5 it was 1.02 fold enrichment (6-mer frequency, TF over GST control); with SPIC, 1.12 fold enrichment (6-mer frequency, TF over GST control); with ELF4, 1.15 fold enrichment (6-mer frequency, TF over GST control); with ELK4 it was 1.1 fold enrichment (6-mer frequency, TF over GST control). Further, the binding signal with ETV2 is 1.07 fold enrichment (6-mer frequency, TF over GST control).

On to GCGCCC, for which the binding signal with FLI1 is 1.07 fold enrichment (6-mer frequency, TF over GST control); in the experiment with ELK1, 1.1 fold enrichment (6-mer frequency, TF over GST control); with GABPA, 1.11 fold enrichment (6-mer frequency, TF over GST control); in the experiment with ERG, 1.13 fold enrichment (6-mer frequency, TF over GST control); in the experiment with ELF1, 1.11 fold enrichment (6-mer frequency, TF over GST control); with EHF, 1.03 fold enrichment (6-mer frequency, TF over GST control). For the same sequence, the binding signal was 1.09 fold enrichment (6-mer frequency, TF over GST control) with SPIB; 1.18 fold enrichment (6-mer frequency, TF over GST control) with ELK3; 1.08 fold enrichment (6-mer frequency, TF over GST control) with FEV; 1.04 fold enrichment (6-mer frequency, TF over GST control) in the experiment with ETV5; 1.01 fold enrichment (6-mer frequency, TF over GST control) with SPIC; 1.19 fold enrichment (6-mer frequency, TF over GST control) with ELF4. The binding signal with ELK4 was 1.02 fold enrichment (6-mer frequency, TF over GST control); with ETV2, 1.02 fold enrichment (6-mer frequency, TF over GST control); with ETV1, 1.05 fold enrichment (6-mer frequency, TF over GST control).

Take ACGGCC: the binding signal is 1.1 fold enrichment (6-mer frequency, TF over GST control) in the experiment with FLI1; 1.13 fold enrichment (6-mer frequency, TF over GST control) with ELK1; 1.12 fold enrichment (6-mer frequency, TF over GST control) with GABPA; 1.09 fold enrichment (6-mer frequency, TF over GST control) in the experiment with ERG; 1.09 fold enrichment (6-mer frequency, TF over GST control) with ELF1; 1.09 fold enrichment (6-mer frequency, TF over GST control) with EHF. The binding signal is 1.09 fold enrichment (6-mer frequency, TF over GST control) with SPI1; 1.26 fold enrichment (6-mer frequency, TF over GST control) with SPIB; 1.06 fold enrichment (6-mer frequency, TF over GST control) in the experiment with FEV; 1.14 fold enrichment (6-mer frequency, TF over GST control) in the experiment with ETV5; 1.03 fold enrichment (6-mer frequency, TF over GST control) in the experiment with SPIC; 1.15 fold enrichment (6-mer frequency, TF over GST control) with ELF4. In addition, the binding signal is 1.06 fold enrichment (6-mer frequency, TF over GST control) in the experiment with ELK4; 1.01 fold enrichment (6-mer frequency, TF over GST control) with ETV2; 1.05 fold enrichment (6-mer frequency, TF over GST control) in the experiment with ETV1.

For the origin of these results see paper PMC7862700, “An all-to-all approach to the identification of sequence-specific readers for epigenetic DNA modifications on cytosine”.
